Assay [1] can be described thus: anti-His antibody binders, primary screen, artefact control for SMM control protein annotation, biochemical, small-molecule microarray, 635 nm fluorescence (AID 1128).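 Note: score merges feature fluorescence with signal-to-noise for each printed compound spot.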 Conditions: anti-His Alexa647 antibody binding, higher = more signal.
The test system of assay [2] is Human papillomavirus type 1a E7 protein (residues 1-88). The assay can be described thus: HPV1a E7 small-molecule binders, primary screen, biochemical, small-molecule microarray, residues 1-88, 635 nm (AID 1129). As to conditions: small-molecule microarray binding, fluorescence 635 nm; higher = more signal.
The target in assay [3] is Focal adhesion kinase 1 (Homo sapiens) (UniProt Q05397). The assay can be described thus: small-molecule microarray binders of FAK, primary screen, biochemical, 635/667 nm fluorescence, BSA, DTT (AID 1130).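 Note: composite of spot emission at 667 nm and signal to noise over triplicate slides.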 As to conditions: PTK2 binding, 635 nm fluorescence, higher = more signal.
Assay [4] concerns Fibrinogen (Alexa647-labelled). The assay can be described thus: fibrinogen binders on compound microarrays, profiling panel, artefact control for SMM control-protein annotation, biochemical, small-molecule microarray, 635/667 nm fluorescence (AID 1131).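 Note: z-score merges 667 nm fluorescence with per-spot signal-to-noise over triplicate slides.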 Conditions: fibrinogen-A647 binding fluorescence, higher = more signal.
Assay [5] concerns the target Follistatin (Homo sapiens) (UniProt P19883). The assay can be described thus: follistatin binders on small-molecule microarrays, primary screen, biochemical, small-molecule microarray, 635/667 nm fluorescence (AID 1132). As to conditions: FST binding, 635 nm fluorescence, higher = more signal.
Assay [6] addresses Fibroblast growth factor 2 (Homo sapiens) (UniProt P09038). In words: FGF2 binders on small-molecule microarrays, primary screen, biochemical, small-molecule microarray, 635/667 nm fluorescence (AID 1133). Conditions: small-molecule microarray binding, FGF2, fluorescence 635/667; higher = more signal.
Assay [7] in a line: mitochondrial membrane potential change in A549 cells, profiling panel, cell-based, JC-1 fluorescence, basal, 24 h, 100 nL (AID 1138).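 Note: A549 lung adenocarcinoma cells under basal conditions with no added stimulus; test concentration not given here.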 Conditions: higher = more signal.
The subject of assay [8] is Lefty1. In words: Lefty1 binders on small-molecule microarrays, primary screen, biochemical, small-molecule microarray, 635/667 nm fluorescence (AID 1139). As to conditions: small-molecule microarray binding, fluorescence 635/667; higher = more signal.
In assay [9] the test system is wheat germ agglutinin (Triticum aestivum), Alexa647-labelled. The assay can be described thus: wheat germ agglutinin binders on compound microarrays, profiling panel, artefact control for SMM control-protein annotation, biochemical, small-molecule microarray, 635/667 nm fluorescence (AID 1140).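 Note: score merges 667 nm feature emission with signal to noise over triplicate slides.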 As to conditions: WGA-A647 binding, 635 nm fluorescence, higher = more signal.

Assay [10] concerns the target Luciferin 4-monooxygenase (Photinus pyralis) (UniProt P08659). The assay can be described thus: firefly luciferase enzyme inhibitors, primary screen, biochemical, luminescence, purified enzyme, 2006 set (AID 1141).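 Note: cell-free assay with purified firefly luciferase at 100 ng per well in PBS; test concentration not given here.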 Conditions: SteadyGlo luminescence, 30 min, higher = more signal, called active from +8 up or from −8 down.
The subject of assay [11] is Wnt5a (protein binding on small-molecule microarray). In words: Wnt5a binders on small-molecule microarray, primary screen, biophysical, 635/667 nm fluorescence (AID 1142).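 Note: fluorescence read at 667 nm with signal to noise per printed feature.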 Conditions: 635 nm fluorescence, higher = more signal.
A short description of assay [12]: cell viability in Huh7 cells, primary screen, cytotoxicity control for HCV replication inhibitor project, CellTiter-Glo luminescence, basal, 48 h (AID 1143).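 Note: Huh7 hepatoma cells carrying a hepatitis C replication reporter with no stimulus; test concentration not given here.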 Conditions: Huh7 HCV replicon, higher = more signal, called active from +8 up or from −8 down.
Assay [13] in a line: P. aeruginosa biofilm formation inhibitors, primary screen, PAO1 strain, BacTiter-Glo luminescence, LB-PBS (AID 1144). Conditions: 12 h, higher = more signal.
A short description of assay [14]: CREB reporter modulators without forskolin, primary screen, cell-based, PC12, CRE-LacZ reporter, unstimulated (AID 1145). Conditions: no forskolin, luminescence, 4.5 h, higher = more signal, called active from +8 up or from −8 down.
A short description of assay [15]: CREB reporter modulators under forskolin, primary screen, cell-based, PC12, CRE-LacZ reporter, forskolin-stimulated (AID 1146).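 Note: PC12 cells with 6xCRE LacZ reporter stimulated by forskolin 10 µM; beta-galactosidase reporter signal reflecting CREB driven transcription.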 As to conditions: luminescence, 4.5 h, higher = more signal, called active from +8 up or from −8 down.
Assay [16] has as its target Streptavidin (Streptomyces avidinii) (UniProt P22629). In words: streptavidin binders on small-molecule microarray, primary screen, artefact control for SMM compound annotation, biophysical, 635/667 nm fluorescence (AID 1147).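 Note: signal reflects streptavidin binding to arrayed compounds as a control protein.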 As to conditions: streptavidin binding, higher = more signal.
The nature of assay [17]: small-molecule binders of probe aInhba, primary screen, biochemical, small-molecule microarray, 635/667 nm fluorescence (AID 1148).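 Note: score merges 667nm spot fluorescence with signal-to-noise for antibody binding to printed compounds.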 As to conditions: higher = more signal.
The target in assay [18] is Torsin-1A (Homo sapiens) (UniProt O14656). The assay can be described thus: torsin A binders from cell lysate, primary screen, small-molecule microarray, wild-type, 635/667 nm (AID 1149). Conditions: COS7 hTOR1A-WT lysate, 635 nm fluorescence, higher = more signal.
The target is the same in assay [19]. In words: small-molecule binders of mutant TOR1A in lysate, primary screen, cell lysate, small-molecule microarray, COS7 lysate, 635/667 nm fluorescence (AID 1150).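 Note: score pools 667 nm emission and signal to noise measuring lysate protein binding.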 Conditions: COS7 hTOR1A mutant lysate, 635 nm fluorescence, higher = more signal.
The subject of assay [20] is Sonic hedgehog protein (Shh). The assay can be described thus: small-molecule binders of Shh protein, primary screen, biochemical, small-molecule microarray, 635/667 nm fluorescence (AID 1151).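 Note: Shh protein binding to compounds spotted on small-molecule microarray slides; score combines spot fluorescence intensity with signal-to-noise across triplicate slides.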 Conditions: small-molecule microarray binding, 635 nm fluorescence; higher = more signal.

The source made the active and inactive calls. Unless noted, the rule behind the calls is not given here.

Chain of Torsin-1A (Homo sapiens) (O14656 whole entry, looked up): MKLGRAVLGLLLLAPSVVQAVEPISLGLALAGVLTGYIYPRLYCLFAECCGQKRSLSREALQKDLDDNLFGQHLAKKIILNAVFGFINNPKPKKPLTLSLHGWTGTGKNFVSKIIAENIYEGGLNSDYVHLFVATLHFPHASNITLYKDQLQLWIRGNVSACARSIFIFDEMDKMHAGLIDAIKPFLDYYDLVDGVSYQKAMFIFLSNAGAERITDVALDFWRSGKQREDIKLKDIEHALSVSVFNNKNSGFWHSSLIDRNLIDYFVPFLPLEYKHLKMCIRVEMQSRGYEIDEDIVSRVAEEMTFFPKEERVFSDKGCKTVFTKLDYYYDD
Chain of Focal adhesion kinase 1 (Homo sapiens) (Q05397 whole entry, looked up): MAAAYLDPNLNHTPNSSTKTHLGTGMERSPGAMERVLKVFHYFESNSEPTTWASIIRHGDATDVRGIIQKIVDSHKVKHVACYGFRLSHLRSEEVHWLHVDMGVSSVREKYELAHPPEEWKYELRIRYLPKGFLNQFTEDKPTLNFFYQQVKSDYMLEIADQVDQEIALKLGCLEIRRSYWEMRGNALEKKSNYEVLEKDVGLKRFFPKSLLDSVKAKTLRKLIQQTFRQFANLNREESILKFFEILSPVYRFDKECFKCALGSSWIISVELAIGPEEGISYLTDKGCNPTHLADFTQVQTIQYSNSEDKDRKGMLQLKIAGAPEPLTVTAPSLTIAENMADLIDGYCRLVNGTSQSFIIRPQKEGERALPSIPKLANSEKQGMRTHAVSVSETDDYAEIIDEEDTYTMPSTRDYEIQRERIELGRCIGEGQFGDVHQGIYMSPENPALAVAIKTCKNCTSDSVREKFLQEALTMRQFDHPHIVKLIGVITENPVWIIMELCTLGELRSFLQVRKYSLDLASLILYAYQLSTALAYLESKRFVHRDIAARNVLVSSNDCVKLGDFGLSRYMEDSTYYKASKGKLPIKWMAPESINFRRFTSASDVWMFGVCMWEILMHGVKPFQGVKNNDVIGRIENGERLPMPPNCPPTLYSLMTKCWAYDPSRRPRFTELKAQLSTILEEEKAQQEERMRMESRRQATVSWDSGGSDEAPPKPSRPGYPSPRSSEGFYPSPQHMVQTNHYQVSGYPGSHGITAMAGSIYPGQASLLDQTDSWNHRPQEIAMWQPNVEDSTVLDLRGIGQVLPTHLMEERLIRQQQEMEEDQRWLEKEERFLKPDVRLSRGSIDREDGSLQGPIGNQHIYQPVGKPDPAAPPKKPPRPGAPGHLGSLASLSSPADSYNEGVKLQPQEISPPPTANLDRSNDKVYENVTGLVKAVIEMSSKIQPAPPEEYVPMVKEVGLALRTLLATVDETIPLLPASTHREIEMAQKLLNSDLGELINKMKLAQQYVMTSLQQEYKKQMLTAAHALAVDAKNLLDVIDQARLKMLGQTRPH
Chain of Luciferin 4-monooxygenase (Photinus pyralis) (P08659 whole entry, looked up): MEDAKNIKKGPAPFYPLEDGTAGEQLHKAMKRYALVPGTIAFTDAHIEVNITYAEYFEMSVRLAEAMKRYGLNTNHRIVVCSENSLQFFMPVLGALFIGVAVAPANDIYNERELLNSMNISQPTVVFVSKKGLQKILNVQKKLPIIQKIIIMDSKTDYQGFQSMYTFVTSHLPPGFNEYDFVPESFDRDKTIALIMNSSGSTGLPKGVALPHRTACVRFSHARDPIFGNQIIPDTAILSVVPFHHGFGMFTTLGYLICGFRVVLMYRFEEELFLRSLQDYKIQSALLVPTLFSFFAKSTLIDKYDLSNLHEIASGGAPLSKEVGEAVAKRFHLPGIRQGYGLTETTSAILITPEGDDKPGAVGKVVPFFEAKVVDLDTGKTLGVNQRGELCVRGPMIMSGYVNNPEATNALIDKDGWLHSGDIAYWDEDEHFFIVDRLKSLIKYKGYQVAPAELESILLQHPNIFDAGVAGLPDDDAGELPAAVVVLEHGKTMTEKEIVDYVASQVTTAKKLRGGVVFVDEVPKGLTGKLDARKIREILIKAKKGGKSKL
Chain of Follistatin (Homo sapiens) (P19883 whole entry, looked up): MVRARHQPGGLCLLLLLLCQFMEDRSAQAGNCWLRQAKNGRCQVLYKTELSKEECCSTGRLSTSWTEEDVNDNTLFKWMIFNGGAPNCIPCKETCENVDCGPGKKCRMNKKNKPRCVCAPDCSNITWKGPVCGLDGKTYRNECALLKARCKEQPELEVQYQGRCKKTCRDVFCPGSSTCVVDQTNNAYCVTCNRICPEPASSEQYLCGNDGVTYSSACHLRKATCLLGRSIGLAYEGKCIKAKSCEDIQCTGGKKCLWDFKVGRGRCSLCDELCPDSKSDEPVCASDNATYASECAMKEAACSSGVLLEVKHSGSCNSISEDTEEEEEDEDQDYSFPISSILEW
Chain of Fibroblast growth factor 2 (Homo sapiens) (P09038 whole entry, looked up): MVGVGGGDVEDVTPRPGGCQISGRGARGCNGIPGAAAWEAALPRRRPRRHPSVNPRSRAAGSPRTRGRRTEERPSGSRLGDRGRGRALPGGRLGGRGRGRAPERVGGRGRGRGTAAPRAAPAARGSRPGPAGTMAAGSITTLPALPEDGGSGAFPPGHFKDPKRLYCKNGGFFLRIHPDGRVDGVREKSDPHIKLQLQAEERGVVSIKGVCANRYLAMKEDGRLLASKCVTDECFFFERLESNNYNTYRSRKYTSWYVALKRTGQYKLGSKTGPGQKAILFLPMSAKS
Chain of Streptavidin (Streptomyces avidinii) (P22629 whole entry, looked up): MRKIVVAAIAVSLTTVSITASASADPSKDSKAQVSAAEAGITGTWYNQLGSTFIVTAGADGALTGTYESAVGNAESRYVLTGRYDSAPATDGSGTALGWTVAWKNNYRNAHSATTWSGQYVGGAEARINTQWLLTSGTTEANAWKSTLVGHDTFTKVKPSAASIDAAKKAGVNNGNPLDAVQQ

For `O=C1C2C=CC(C(O)c3ccc(-c4ccccc4)s3)N(Nc3ccccc3)C2C(=O)N1c1ccccc1` (stereo not given), the composite z-score in [1] is 2.17; in assay [2], 1.25; in assay [3], 0.473; in [4], 0.974; in assay [5] it was 0.899; in [6], -0.413. The composite z-score in [8] is -0.28; in assay [9], 0.807; in assay [11], 0.155; in assay [16] it was 0.908; in assay [17], 0.0183; in assay [18], -0.499. In addition, the composite z-score in [19] stood at 1.21; in assay [20] it was 0.0134. Further, the z-score is 0.267 in assay [7]; 0.192 (inactive) in [10]; -0.514 (inactive) in [12]; -1.25 (inactive) in assay [13]; 0.0569 (inactive) in assay [14]; 0.117 (inactive) in [15].

Take `CCCC(=O)N(CCc1c[nH]c2ccccc12)[C@@H]1CC(C(=O)NCCO)=C[C@H](Oc2c(I)cc(CO)cc2OC)[C@H]1O`: the composite z-score in assay [1] is -0.156; in [2], -0.064; in assay [3], -0.185; in [4], -1.04; in assay [5], 0.0919; in [6], 0.289. In addition, the composite z-score in [8] is 0.0596; in assay [9], 0.302; in assay [11] it was -0.0727; in assay [16], -0.268; in assay [17], -0.128; in [18], -0.24. Moreover, the composite z-score is 0.0165 in assay [19] and -0.251 in [20]. For the same compound, the z-score in assay [7] was 1.13; in assay [10], -0.437 (inactive); in assay [12] it was -0.0737 (inactive); in assay [13] it was -0.396 (inactive); in assay [14], 0.486 (inactive); in assay [15], -0.887 (inactive).

`CC[C@@H]1C=C(C(=O)O)[C@H](c2cccc3ccccc23)N1S(=O)(=O)c1ccc(C)cc1`: the composite z-score was 1.18 in assay [1]; 1.11 in assay [2]; 1.39 in assay [3]; 0.159 in assay [4]; 0.414 in assay [5]; 0.108 in [6]. The composite z-score in [8] is -0.103; in assay [9], 0.302; in assay [11], 0.0605; in assay [16] it was 0.985; in [17], -0.128; in assay [18] it was 0.224. Further, the results for the composite z-score in assay [19] and in assay [20] were 0.331 and -0.173, respectively. The z-score is -0.345 in assay [7]; 1.46 (inactive) in assay [10]; -0.0086 (inactive) in assay [12]; 0.235 (inactive) in [13]; -0.723 (inactive) in [14]; 0.754 (inactive) in assay [15].

Take `COC(=O)[C@]1(CCC(=O)OC(C)(C)C)N=C(c2ccc(OCCCO)cc2)O[C@@H]1c1ccccc1`: the composite z-score in [1] was 2.76; in [2], 0.527; in assay [3] it was -0.239; in assay [4], -0.233; in assay [5], 0.263; in assay [6], 0.16. Also, the composite z-score in assay [8] was -0.657; in assay [9], 0.197; in assay [11] it was -0.102; in assay [16], -0.98; in [17], 0.154; in assay [18], -0.927. In addition, the values for the composite z-score in assay [19] and in [20] were -0.343 and 0.169, respectively. Moreover, the z-score in [7] is 0.804; in assay [10], -2.77 (inactive); in assay [12], -4.76 (inactive); in assay [13], 0.314 (inactive); in assay [14] it was 2.39 (inactive); in assay [15], -0.0673 (inactive).

On to `COCC(=C=CC[C@@H](O)c1ccc(OCCO)cc1)C[C@@H](O)c1ccccn1`, for which the composite z-score was 2.32 in assay [1]; -0.14 in assay [2]; 0.359 in [3]; 0.792 in assay [4]; 0.979 in [5]; 0.249 in assay [6]. Further, the composite z-score in [8] is 0.517; in [9], 0.643; in assay [11], 0.117; in assay [16], 0.556; in [17], 0.0001; in assay [18], 0.0308. The values for the composite z-score in assay [19] and in assay [20] were -0.467 and 1.04, respectively. The z-score was 0.0965 in assay [7]; -0.501 (inactive) in [10]; 0.0073 (inactive) in [12]; 0.0661 (inactive) in assay [13]; -0.0602 (inactive) in [14]; 2.62 (inactive) in assay [15].

For the origin of these results see PubChem BioAssay.
